A selection: hits, their analogues and other compounds. The true share with any hit is near 2.4%.
CHT inh: inhibits the human high affinity choline transporter. Q9GZV3. CHT-expressing cells, membrane potential dye, choline response; hits give low values. B-score at 10 µM. 310,000 tested, 0.86% active;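 active means B-score over 3 SD under the library average, and starting fluorescence ratio not unusually high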;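 further: choline stimulus applied at its EC90 after an EC20 pre-addition; B-score computed on integrated fluorescence ratio after choline addition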
CHT PAM: allosteric activators of human choline transporter CHT | B-score at 10 µM | 310,000 tested, 0.49% active | CHT-expressing cells, membrane potential dye, choline EC20; hits give high values; LV-AA mutant CHT in HEK293 cells | Q9GZV3 | AID 488977;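 active means initial fluorescence not abnormally high and integrated response B-score, plate-corrected, over 3 SD above library mean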
ANO1 activ: mouse TMEM16A channel activation, primary screen; Q8BHY3; B-score at 10 µM; 340,000 tested, 0.3% active; AID 623877; HEK293 TMEM16A/YFP-H148Q/I152L, iodide quench fluorescence; hits give low values;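 active means fluorescence-ratio B-score plate-corrected deviation score at least 3 library SD below zero, with starting fluorescence score within 5 deviations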;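 further: channel opened by trigger with iodide after compound preincubation; score built on the fluorescence ratio of max minus min over baseline; more negative score means more quench and so TMEM16A activation or potentiation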
Target sequence (Q8BHY3 whole entry, looked up): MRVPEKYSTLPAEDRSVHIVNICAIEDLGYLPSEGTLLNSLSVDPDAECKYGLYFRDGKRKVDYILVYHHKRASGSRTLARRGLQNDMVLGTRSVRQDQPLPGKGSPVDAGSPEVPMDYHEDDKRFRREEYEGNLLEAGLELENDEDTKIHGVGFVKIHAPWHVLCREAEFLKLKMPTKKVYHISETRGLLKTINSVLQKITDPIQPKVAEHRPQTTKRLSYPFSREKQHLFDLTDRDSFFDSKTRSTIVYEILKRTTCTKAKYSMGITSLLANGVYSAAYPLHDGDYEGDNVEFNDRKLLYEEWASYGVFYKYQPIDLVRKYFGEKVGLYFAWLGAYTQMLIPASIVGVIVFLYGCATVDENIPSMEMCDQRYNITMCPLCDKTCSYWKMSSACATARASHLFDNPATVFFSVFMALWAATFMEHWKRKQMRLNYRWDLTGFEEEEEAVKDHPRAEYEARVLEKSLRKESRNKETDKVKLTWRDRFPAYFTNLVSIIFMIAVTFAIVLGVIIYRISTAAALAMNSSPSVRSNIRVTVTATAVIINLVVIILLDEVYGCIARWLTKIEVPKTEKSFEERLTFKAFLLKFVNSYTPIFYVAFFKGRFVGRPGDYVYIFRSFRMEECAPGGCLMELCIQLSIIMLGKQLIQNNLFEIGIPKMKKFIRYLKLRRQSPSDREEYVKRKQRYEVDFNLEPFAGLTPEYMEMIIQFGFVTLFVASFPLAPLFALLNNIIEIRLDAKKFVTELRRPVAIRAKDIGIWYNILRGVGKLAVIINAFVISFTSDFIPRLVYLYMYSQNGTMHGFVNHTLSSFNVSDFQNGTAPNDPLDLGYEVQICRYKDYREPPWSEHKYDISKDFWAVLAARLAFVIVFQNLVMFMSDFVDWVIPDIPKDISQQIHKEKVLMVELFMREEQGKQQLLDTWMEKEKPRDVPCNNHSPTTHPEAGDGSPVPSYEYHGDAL
TMEM16A inh: mouse TMEM16A channel inhibition, primary screen. normalized B-score (activity score, 25-100; higher = stronger inhibition) at 10 µM. 310,000 tested, 1.2% active. HEK293 TMEM16A/YFP iodide influx fluorescence, ionomycin. Q8BHY3. AID 588511;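 active means ratio plate-corrected score three or more library SD toward inhibition, starting fluorescence score within five deviations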;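 further: score derived from kinetic fluorescence span divided by baseline fluorescence per well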
CHT inh conf: confirmation of human choline transporter CHT inhibitors; shares compounds with CHT inh; CHT-expressing cells, choline membrane potential dye; LV-to-AA substituted CHT, HEK293 cells; CHT activity remaining % of control (hits give low values), % at 10 µM; 2,400 tested, 70% active;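 active means choline transporter activity left, mean of duplicates at 10 µM, below buffer-only control mean minus 3 SD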;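 further: depolarization triggered by choline at its EC90 following an EC20 pre-addition; 0% = hemicholinium-3 full block and 100% = buffer-only control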
HEK293 CHT ctr: CHT inhibitor counter-screen hit in parental HEK293 cells; shares compounds with CHT inh; membrane potential dye, choline response; active = decrease or increase beyond buffer ±3SD; membrane potential ratio readout (active if shifted either direction beyond buffer ±3SD; no single direction) at 10 µM; 2,400 tested, 4% active; AID 493222;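 further: parental cells lack the transporter so any hit is non-specific; ratio is peak minus trough fluorescence over baseline after EC90 choline challenge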
Numbers without * were called inactive; i = inactive; · = no result given.

SMILES | CHT inh | CHT PAM | ANO1 activ | TMEM16A inh | CHT inh conf | HEK293 CHT ctr
CC(C)(C)c1ccc(-n2ncc3c2CCCC3NC(=O)CCCn2cncn2)cc1 (stereo not given) | · | · | i | · | · | ·
CCOC(=O)c1ccc(NC(=O)CN(Cc2ccc(Cl)cc2)S(C)(=O)=O)cc1 | i | i | i | i | · | ·
COc1ccc(C(=O)NNC(=S)NC(=O)c2cccs2)cc1 | i | i | i | i | · | ·
CN(Cc1ccccc1F)C(=O)CCCNC(=O)c1ccc(Cl)cc1 | -5.8* | i | i | i | 55%* | i
O=C(c1cc(=O)c2cc(Cl)ccc2o1)N1CCN(Cc2ccccc2)CC1 | i | i | i | i | · | ·
CCCOc1cccc(-c2cc(C(=O)N/N=C/c3ccccn3)c3ccccc3n2)c1 | i | i | i | i | · | ·
Cc1cc(-c2ccccc2)n(-c2ccc(C(=O)N3CCN(c4ncccn4)CC3)cc2)n1 | -6.4* | i | i | i | 71%* | i
Cn1nccc1C(=O)OCC(=O)Nc1ccccc1 | · | · | i | · | · | ·
O=C(NC(=S)NNC(=O)c1ccccc1O)c1ccccc1 | i | i | i | i | · | ·
CCOC(=O)C(CSCc1ccccc1)NC(=O)OC(C)(C)C (stereo not given) | i | i | i | i | · | ·
O=C(C1CC(=O)N(C2CCCC2)C1)N1CCC(Cc2ccccc2)CC1 (stereo not given) | -5.8* | i | i | i | 55%* | i
COc1ccc2[nH]c3c(=O)n(/N=C/[C@H]4C(C)C=C(C)CC4C)c(=O)[nH]c3c2c1 (stereo not given in full) | i | i | -16* | i | · | ·
CCCn1c(CN2CCN(c3cccc(Cl)c3)CC2)nc2c1c(=O)n(C)c(=O)n2C | -11* | i | i | i | -13%* | i
Cc1ccc(-n2c(C)cc(=O)cc2C)c(C)c1 | -5* | i | i | i | 34%* | i
Cc1ccc(Nc2cc(C(=O)NCCCN3CCOCC3)c3ccccc3n2)cc1C | i | i | i | i | 62%* | i
CC(=O)c1cccc(OCC(=O)c2cc(C)n(-c3cc(C)on3)c2C)c1 | -5* | i | i | i | 63%* | i
C=CCn1c(=N)c(C#N)cc2c(=O)n3ccccc3nc21 | i | i | i | i | · | ·
CCN(CC)CCCN(C(=O)c1ccc(OC)cc1)c1nc(-c2ccc(OC)cc2)cs1 | -5.4* | i | i | i | 44%* | i
COCCNc1c2c(nc3c(-c4ccccc4)c(C)nn13)CCCC2 | -9* | i | i | i | 66%* | i
CSc1ccc(C(=O)C2CCCN(C(=O)CCn3cncn3)C2)cc1 (stereo not given) | i | i | i | i | · | ·
COC(=O)Cn1ccc(N(C)C)c(C#N)c1=O | -15* | i | i | i | 8.7%* | i
COc1cccc(N2CCN(C(=O)C3CCCN(c4ncnc5c4nc4n5CCCCC4)C3)CC2)c1 (stereo not given) | -5.7* | i | i | i | 38%* | i
O=C(CCc1ccc(S(=O)(=O)N2CCOCC2)cc1)N1CCc2ccccc2C1 | -5.8* | i | i | i | 66%* | i
Cc1ccccc1NS(=O)(=O)c1ccc2c(c1)NC(=O)CCS2 | i | i | i | i | · | ·
COc1ccc(O)c(/C=N/NS(=O)(=O)c2ccc(C)cc2)c1 | i | i | i | i | · | ·
SMILES | CHT inh | CHT PAM | ANO1 activ | TMEM16A inh | CHT inh conf | HEK293 CHT ctr
CC1(C)CC(=O)C(N=Nc2ccc(Cl)cc2)=C(O)C1 | i | i | i | i | · | ·
O=c1cc(CSc2ccc(Cl)cc2)nc(-c2ccncc2)[nH]1 | i | i | i | i | · | ·
C[C@@H](C(=O)OCC(=O)c1ccccc1)N1C(=O)C2CCCCC2C1=O (stereo not given in full) | · | · | i | · | · | ·
CC1CCCCC12NC(=O)N(CC(=O)Nc1ccc3c(c1)OCCCO3)C2=O (stereo not given) | · | · | i | · | · | ·
CCCCCc1nc2sc3c(c2c(=O)n1NC(=O)c1ccc([N+](=O)[O-])cc1)CC(C)(C)OC3 | -12* | i | i | 25* | 28%* | i
Cc1ccc(S(=O)(=O)N2CCN(C(=O)COC(=O)c3cc([N+](=O)[O-])ccc3NCCO)CC2)c(C)c1 | · | · | i | · | · | ·
Cc1ccc[n+](CC(=O)c2ccc(Br)cc2)c1 | -10* | i | i | i | 4.2%* | i
N=C1CCCN1CC(=O)c1ccc(Cl)cc1 | -10* | i | i | i | 9.8%* | i
Cc1nnc(C)n1/N=C/c1cc(Br)cc(Br)c1O | -6.8* | i | i | i | 34%* | i
CC(OC(=O)C1CCN(S(=O)(=O)c2ccccc2)CC1)C(=O)Nc1ncc(Cl)cc1Cl (stereo not given) | i | i | i | i | · | ·
O=C(/C=C/c1ccccc1)N1CCC(Cc2ccccc2)CC1 | -5.3* | i | i | i | i | i
COc1ccc(N2CCN(C(=O)c3ccc(Cl)c(S(=O)(=O)N4CCCC4)c3)CC2)cc1 | i | i | i | i | · | ·
COc1ccc([N+](=O)[O-])cc1NC(=O)CSc1ccc2ccccc2c1 | i | i | i | i | · | ·
CCC(=O)Nc1sc(Cc2ccc3c(c2)OCO3)c(C)c1C(N)=O | i | i | i | i | · | ·
CSc1ccc(S(=O)(=O)N2CCC(C(=O)N3CCc4ccccc4C3)CC2)cc1 | -14* | i | i | i | 59%* | i
COc1ccc(NS(=O)(=O)c2ccc(N3CCCC3=O)cc2)cn1 | i | i | i | i | · | ·
Cc1c(NC(=O)c2ccc3nsnc3c2)cccc1[N+](=O)[O-] | i | i | i | i | · | ·
O=C(C[n+]1cc(Br)cc2ccccc21)c1ccccc1 | -6.4* | i | i | i | 56%* | 2.4*
N#CC1(Nc2ccccc2)C(=O)Nc2ccccc21 (stereo not given) | i | i | i | i | · | ·
Cc1ccc(-n2cc(CN3CCN(Cc4nccn4C)CC3)c(-c3ccc(F)cc3)n2)cc1 | -6.4* | i | i | i | 29%* | i
CCOC(=O)c1cnc2c(C)cc(Cl)cc2c1N1CCN(C)CC1 | -6.4* | i | i | i | 34%* | i
O=c1c2cc(Br)ccc2nc(-c2ccc([N+](=O)[O-])cc2)n1O | -6.3* | i | i | i | 38%* | i
COc1ccccc1C(=O)NC1CCN(C(=S)NCCc2ccccc2)CC1 | -6.3* | i | i | i | 50%* | i
Cc1cc(=O)n2c3ccccc3n(CC(O)CN3CCOCC3)c2c1C#N (stereo not given) | i | i | i | i | · | ·

Screens: PubChem, Johns Hopkins Ion Channel Center
